Inconclusive results are not listed. The source made the active and inactive calls. Unless noted, calls come from the whole dose curve; as a rule, active = well fitted curve in either direction with a large enough effect (not every such curve was filed as active); inconclusive = small, poorly fitted or top-dose-only effect, or another doubt; inactive = flat fitted curve, though single readings scatter.
Legend:
[1] = target: Lysosomal acid glucosylceramidase (Homo sapiens) (UniProt P04062); experiment: Glucocerebrosidase-p2 (AID 348; in the data active = potency below about 10 µM; note: potency is the fitted concentration of half-maximal effect); settings: purified GBA, blue fluorogenic substrate, 40 min
Chain of Lysosomal acid glucosylceramidase (Homo sapiens) (P04062 whole entry, looked up): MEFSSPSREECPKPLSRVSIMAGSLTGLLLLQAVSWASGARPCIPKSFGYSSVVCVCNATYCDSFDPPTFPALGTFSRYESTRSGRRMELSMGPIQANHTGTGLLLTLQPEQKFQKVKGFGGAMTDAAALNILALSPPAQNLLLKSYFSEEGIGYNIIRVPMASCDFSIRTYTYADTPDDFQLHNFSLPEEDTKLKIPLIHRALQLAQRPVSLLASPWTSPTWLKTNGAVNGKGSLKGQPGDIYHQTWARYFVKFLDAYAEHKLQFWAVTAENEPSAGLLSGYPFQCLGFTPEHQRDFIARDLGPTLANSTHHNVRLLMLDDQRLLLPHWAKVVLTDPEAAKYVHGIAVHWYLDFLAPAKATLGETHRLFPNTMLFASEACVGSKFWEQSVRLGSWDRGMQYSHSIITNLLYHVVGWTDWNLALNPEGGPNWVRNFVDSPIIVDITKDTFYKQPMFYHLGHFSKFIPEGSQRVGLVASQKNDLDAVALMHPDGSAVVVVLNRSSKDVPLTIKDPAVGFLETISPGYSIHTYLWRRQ
Method in brief: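 Normal human glucocerebrosidase (0.2 nM) with blue fluorogenic substrate (80 uM final) in citrate/phosphate pH 5.9 with 10mM sodium taurocholate, 0.01% tween-20; 40 min RT, NaOH/glycine stop; fluorescence Ex 365/Em 440; AC50 from a titration from 0.6 nM upwards.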

[2] = AP1 Signaling Pathway (AID 357); settings: ME-180 AP-1-bla reporter, EGF-induced, beta-lactamase ratio, 5 h; at 7.69 µM (top of the series) unless noted;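 note: ME-180 reporter cells stimulated with EGF at its EC50 level; % is set by controls: 0 for no effect and ±100 for the full control effect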
Method in brief: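 Modulation of EGF-driven AP-1 transcription was assessed with a beta-lactamase reporter in ME-180 cells. Compound and EC50 EGF were co-incubated 5 hours at 37 °C before 2.5-hour CCF4 loading at room temperature and dual-emission reading.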

[3] = NFAT Signaling Pathway (AID 444); settings: Jurkat NFAT-bla M1, carbachol, beta-lactamase ratio, 5 h; at 7.69 µM (top of the series) unless noted;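 note: carbachol stimulus at about its EC50 of 1 µM final; % is set by controls: 0 for no effect and ±100 for the full control effect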
Method in brief: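 Jurkat cells with NFAT-driven β-lactamase reporter and co-expressed M1 receptor, stimulated with carbachol (final 1 uM, ~EC50), compound titration, 5 h at 37 °C. CCF4 loaded 1 h at RT; 460/530 nm ratio gave %activity and AC50.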

[4] = Stat Signaling Pathway (AID 446); settings: ME-180 SIE beta-lactamase reporter, IL-6 stimulated, 5 h; at 7.69 µM (top of the series) unless noted;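 note: ME-180 cervical cancer cells given 40 pM IL-6 alongside compound; SIE-controlled beta-lactamase reporter measured as 460/530 nm FRET emission ratio; % is set by controls: 0 for no effect and ±100 for the full control effect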
Method in brief: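 FRET read-out (405 nm excitation, 460/530 nm emission) of a beta-lactamase reporter under a STAT-inducible element in ME-180 cervical carcinoma cells. Cells with compound receive 40 pM IL-6 for 5 h. Values are normalised to AC90 stimulation and AC90 JAK-inhibitor controls.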

[5] = target: Glucocorticoid receptor (Homo sapiens) (UniProt P04150); experiment: GR-GFP Redistribution (AID 450;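 active = compounds whose dose series gives a full or clear partial fitted curve of increased nuclear translocation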; note: potency is the fitted concentration of half-maximal effect); settings: U2OS GR-GFP nuclear translocation, laser cytometry, 2 h
Chain of Glucocorticoid receptor (Homo sapiens) (P04150 whole entry, looked up, the tested form may be a part): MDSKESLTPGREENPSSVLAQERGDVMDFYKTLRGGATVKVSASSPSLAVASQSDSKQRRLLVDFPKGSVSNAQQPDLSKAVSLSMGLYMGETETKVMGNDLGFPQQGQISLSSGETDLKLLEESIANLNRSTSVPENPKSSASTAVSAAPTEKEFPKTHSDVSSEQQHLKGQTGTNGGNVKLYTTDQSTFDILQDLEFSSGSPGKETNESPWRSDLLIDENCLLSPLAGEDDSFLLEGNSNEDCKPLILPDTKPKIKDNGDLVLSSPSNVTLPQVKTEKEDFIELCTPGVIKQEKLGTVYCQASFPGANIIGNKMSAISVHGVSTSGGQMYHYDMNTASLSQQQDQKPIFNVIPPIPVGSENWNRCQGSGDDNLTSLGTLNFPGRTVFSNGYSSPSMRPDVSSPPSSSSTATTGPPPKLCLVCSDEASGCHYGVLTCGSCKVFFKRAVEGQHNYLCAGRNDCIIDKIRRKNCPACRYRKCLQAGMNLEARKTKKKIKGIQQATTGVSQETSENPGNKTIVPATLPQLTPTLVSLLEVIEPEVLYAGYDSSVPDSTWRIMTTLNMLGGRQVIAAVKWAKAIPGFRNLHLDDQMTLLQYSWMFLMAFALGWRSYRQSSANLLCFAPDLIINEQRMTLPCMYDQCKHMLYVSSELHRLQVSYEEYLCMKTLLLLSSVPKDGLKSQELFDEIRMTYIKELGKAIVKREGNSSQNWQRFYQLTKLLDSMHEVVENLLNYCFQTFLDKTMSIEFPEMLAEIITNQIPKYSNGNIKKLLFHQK

[6] = target: Glucocorticoid receptor (Homo sapiens) (UniProt P04150); experiment: GR-EFC Redistribution (AID 451; calls by dose curve; note: potency is the fitted concentration of half-maximal effect); settings: CHO-K1 GR-EFC translocation, beta-gal luminescence, 2 h
Method in brief: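 CHO-K1 cells expressing nuclear EA and GR-ED fragments of b-gal; compounds titrated up to 46 uM final, 2 h at 37 C. GR nuclear translocation read as complemented b-gal luminescence after 1 h RT detection.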

[7] = target: Mitogen-activated protein kinase 10 (Mus musculus) (UniProt Q61831); experiment: JNK3 AlphaScreen Assay (AID 530); settings: JNK3 lysate, c-Jun phosphorylation; series mostly up to 11.4 µM;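 note: kinase came from lysate of stimulated human HepG2 cells; signal reports phosphorylation of biotinylated GST-cJun 1-79 at Ser73 with 10 µM ATP; % is set by controls: 0 for no effect and ±100 for the full control effect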
Method in brief: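 Activity was read by AlphaScreen after JNK3-containing HepG2 lysate (cytokine pre-activated) phosphorylated biotinylated GST-cJun with 10 uM ATP at room temperature. Phospho-Ser73 cJun antibody with Protein-A acceptor beads provided detection.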

[8] = target: 3',5'-cyclic-AMP phosphodiesterase 4B (Homo sapiens) (UniProt Q07343); experiment: qHTS Assay for Inhibitors of PDE-IV (AID 607; active = well fitted activation curve with a large enough effect in the main read-out, with a control signal flat, not every such curve was filed as active; note: % of control where 0% means no effect); settings: HEK293 ACTOne CNG channel cells, membrane potential fluorescence; series mostly up to 22.9 µM
Chain of 3',5'-cyclic-AMP phosphodiesterase 4B (Homo sapiens) (Q07343 whole entry, looked up): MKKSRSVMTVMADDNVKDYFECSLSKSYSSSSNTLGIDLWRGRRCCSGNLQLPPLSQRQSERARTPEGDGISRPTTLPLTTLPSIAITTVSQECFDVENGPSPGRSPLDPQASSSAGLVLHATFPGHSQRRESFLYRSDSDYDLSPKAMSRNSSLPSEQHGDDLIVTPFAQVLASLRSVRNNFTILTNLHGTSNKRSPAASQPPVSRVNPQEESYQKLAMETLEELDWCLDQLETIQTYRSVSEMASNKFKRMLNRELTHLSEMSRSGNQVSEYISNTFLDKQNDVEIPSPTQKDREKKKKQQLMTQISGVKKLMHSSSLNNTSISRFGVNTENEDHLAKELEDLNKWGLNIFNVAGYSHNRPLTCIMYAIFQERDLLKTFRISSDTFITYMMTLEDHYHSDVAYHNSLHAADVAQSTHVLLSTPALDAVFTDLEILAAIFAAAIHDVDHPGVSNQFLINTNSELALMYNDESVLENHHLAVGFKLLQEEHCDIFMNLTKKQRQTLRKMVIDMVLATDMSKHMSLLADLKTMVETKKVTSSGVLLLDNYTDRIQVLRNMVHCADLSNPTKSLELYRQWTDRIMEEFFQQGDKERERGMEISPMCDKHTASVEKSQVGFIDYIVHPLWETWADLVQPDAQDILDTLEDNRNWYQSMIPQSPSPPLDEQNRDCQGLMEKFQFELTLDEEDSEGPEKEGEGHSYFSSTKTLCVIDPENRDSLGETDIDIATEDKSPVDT
Method in brief: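 Cell-based read-out of cAMP via a modified cyclic nucleotide-gated channel and membrane potential dye (535/590 nm) in HEK293 cells expressing PDE4 endogenously. Compounds tested up to 22.9 uM final; 100 uM RO 20-1724 reference.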

[9] = qHTS Assay for Identification of Small Molecule Agonists for Hypoxia Response Element Signaling Pathway (AID 914; active = well fitted activation curve with a large enough effect in the signal ratio, with a control signal flat, not every such curve was filed as active; the % refers to the signal ratio; note: % of control where 0% means no effect); settings: ME-180 (cervical carcinoma) HRE-bla reporter, beta-lactamase ratio, CoCl2, 17 h; activation: active compounds read high
Method in brief: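 Cells were plated overnight, pin-dosed with compound in a titration series, co-stimulated with EC50 CoCl2 and incubated 17 hours at 37 degrees Celsius. CCF4 substrate was then loaded, and AC50 values came from the 460nm/530nm ratio.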

[10] = target: Cytochrome P450 2C19 (Homo sapiens) (UniProt P33261); experiment: qHTS Assay for Inhibitors and Substrates of Cytochrome P450 2C19 (AID 899; active = well fitted curve in the direction sought with a large enough effect; an effect the other way counts as inactive or inconclusive; note: nearly all actives have a fitted effect of over 60% in size; note: potency is the fitted concentration of half-maximal effect); settings: recombinant CYP2C19, luciferin-H EGE luminescence; series mostly up to 11.4 µM
Chain of Cytochrome P450 2C19 (Homo sapiens) (P33261 whole entry, looked up): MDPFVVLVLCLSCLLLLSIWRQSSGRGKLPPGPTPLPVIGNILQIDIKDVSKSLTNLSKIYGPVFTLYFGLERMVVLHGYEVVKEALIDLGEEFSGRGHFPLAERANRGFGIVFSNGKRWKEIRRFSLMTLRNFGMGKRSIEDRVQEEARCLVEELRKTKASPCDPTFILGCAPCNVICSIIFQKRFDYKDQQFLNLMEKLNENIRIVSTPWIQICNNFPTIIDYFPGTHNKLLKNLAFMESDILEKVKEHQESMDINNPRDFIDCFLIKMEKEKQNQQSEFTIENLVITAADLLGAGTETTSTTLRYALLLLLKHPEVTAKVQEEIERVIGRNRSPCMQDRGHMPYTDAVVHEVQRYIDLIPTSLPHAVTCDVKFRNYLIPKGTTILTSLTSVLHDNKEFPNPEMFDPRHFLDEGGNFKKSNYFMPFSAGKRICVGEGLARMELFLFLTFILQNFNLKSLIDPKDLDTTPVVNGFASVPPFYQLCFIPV
Method in brief: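 Luminescent read-out of luciferin formed from Luciferin-H EGE (10uM, equal to KM). Enzyme 5nM in 50mM KPO4; compound added, 10 min at 37C, then NADPH regenerating system for 60 min at 37C. Full inhibition defined by 57uM ketoconazole.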

[11] = target: Cytochrome P450 2C9 (Homo sapiens) (UniProt P11712); experiment: qHTS Assay for Inhibitors and Substrates of Cytochrome P450 2C9 (AID 883; active = well fitted curve in the direction sought with a large enough effect; an effect the other way counts as inactive or inconclusive; note: % is set by controls: 0 for no effect and ±100 for the full control effect; nearly all actives have a fitted effect of over 60% in size); settings: recombinant CYP2C9, luciferin-H luminescence, 60 min; series mostly up to 11.4 µM
Chain of Cytochrome P450 2C9 (Homo sapiens) (P11712 whole entry, looked up): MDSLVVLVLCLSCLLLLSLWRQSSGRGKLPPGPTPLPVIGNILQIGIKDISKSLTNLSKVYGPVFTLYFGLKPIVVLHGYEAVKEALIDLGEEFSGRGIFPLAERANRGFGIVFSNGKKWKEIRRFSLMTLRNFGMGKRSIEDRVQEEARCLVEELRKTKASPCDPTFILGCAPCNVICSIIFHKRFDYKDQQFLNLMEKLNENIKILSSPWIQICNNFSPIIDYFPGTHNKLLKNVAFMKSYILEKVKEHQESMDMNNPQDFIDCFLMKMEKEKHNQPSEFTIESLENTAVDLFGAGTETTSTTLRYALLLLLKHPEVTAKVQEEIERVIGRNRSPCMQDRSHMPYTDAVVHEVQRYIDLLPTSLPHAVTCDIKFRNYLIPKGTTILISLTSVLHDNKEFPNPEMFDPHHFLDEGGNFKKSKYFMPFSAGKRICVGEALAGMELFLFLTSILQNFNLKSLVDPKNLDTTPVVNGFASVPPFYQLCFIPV
Method in brief: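 10nM CYP2C9 + 100uM Luciferin-H (=KM), 25mM KPO4; cpd 10 min 37C; NADPH regen, 60 min 37C; stop/detect with P450 Glo-Buffer 20 min; luminescence. Norm. to 57uM sulphaphenazole as full inhibition.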

[12] = Confirmation and Secondary Assay for Modulators of Hemoglobin Beta Chain Splicing at IVS2 654 locus (AID 910; active = well fitted curve in the direction sought with a large enough effect; an effect the other way counts as inactive or inconclusive;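 note: HeLa cells stably carrying EGFP split by mutant beta-globin IVS2-654 intron; % of control where 0% means no effect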); settings: HeLa EGFP-654 splicing reporter, GFP fluorescence, 48 h; series mostly up to 38.3 µM
Method in brief: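 HeLa cells stably expressing EGFP interrupted by β-globin IVS2-654 intron, seeded overnight in Opti-MEM/2% FCS, then treated 2 days at 37 °C. Restored splicing read as total peak GFP intensity per well by laser scanning cytometry (488 nm excitation, 500–520 nm emission); 500 nM antisense PNA as control.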

O=C(O)C[C@H](Sc1ccccc1)c1ccccc1
inactive: Potency [1] > 11.4 µM | activity change, negative = inhibition [2] 7.59% | activity change, negative = inhibition [3] 8.06% | activity, negative = inhibition [4] -24.9% | Potency [5] > 46 µM | Potency [6] > 9.22 µM | Potency [7] | Potency [8] | activation [9] -1.84%

NS(=O)(=O)c1nc(S(=O)(=O)O)c2[nH]cnc2n1
inactive: Potency [1] > 11.4 µM | activity change, negative = inhibition [2] 7.59% | activity change, negative = inhibition [3] 2.24% | activity, negative = inhibition [4] 2.49% | Potency [5] > 46 µM | Potency [6] > 9.22 µM | Potency [7] | Potency [8] | Potency [10]

CC(C)(CO)N1CCN(C(=S)Nc2ccccc2)CC1
inactive: Potency [1] > 11.4 µM | activity change, negative = inhibition [2] 7.77% | activity change, negative = inhibition [3] 17.5% | activity, negative = inhibition [4] -2.59% | Potency [5] > 46 µM | Potency [6] > 9.22 µM | Potency [7] | Potency [8] | activation [9] 10%

NC(=O)CS(=O)C[C@H](N)C(=O)O (some centres undefined)
inactive: Potency [1] > 11.4 µM | activity change, negative = inhibition [2] 23.6% | activity change, negative = inhibition [3] 11% | activity, negative = inhibition [4] 5.38% | Potency [5] > 46 µM | Potency [6] > 9.22 µM | Potency [7] | Potency [8] | activation [9] 18.8%

CS(=O)(=O)c1ccc(/C=N\NC(N)=S)cc1
inactive: Potency [1] > 11.4 µM | activity change, negative = inhibition [2] 2.65% | activity change, negative = inhibition [3] 1.52% | activity, negative = inhibition [4] -2.81% | Potency [5] > 46 µM | Potency [6] > 9.22 µM | Potency [8]

c1ccc2nc(CC[C@@H]3CCCCN3)ccc2c1
inactive: Potency [1] > 11.4 µM | activity change, negative = inhibition [2] 7.07% | activity change, negative = inhibition [3] -3.97% | activity, negative = inhibition [4] -5.39% | Potency [5] > 46 µM | Potency [6] > 9.22 µM | Potency [7] | Potency [8] | activation [9] -14.2%

O=C(O)CC[C@@H](C(=O)O)N1C(=O)[C@@H]2[C@@H]3CC[C@H](C3)[C@@H]2C1=O
inactive: Potency [1] > 11.4 µM | activity change, negative = inhibition [2] 11.4% | activity change, negative = inhibition [3] 3.45% | activity, negative = inhibition [4] -17% | Potency [5] > 46 µM | Potency [6] > 9.22 µM | Potency [7] | Potency [8] | Potency [10]

CC(C)(CCc1nc2ccccc2[nH]1)C(=O)O
inactive: Potency [1] > 11.4 µM | activity change, negative = inhibition [2] -7.34% | activity change, negative = inhibition [3] 6.77% | activity, negative = inhibition [4] 1.19% | Potency [5] > 46 µM | Potency [6] > 9.22 µM | Potency [8] | Potency [11]

CC(C)CNc1nc2ncnc(N)c2[nH]1
inactive: Potency [1] > 11.4 µM | activity change, negative = inhibition [2] 5.51% | activity change, negative = inhibition [3] 1.95% | activity, negative = inhibition [4] -10.8% | Potency [5] > 46 µM | Potency [6] > 9.22 µM | Potency [7] | Potency [8] | activation [9] 10.3%

O=S(=O)(O)c1ccc2c(N=Nc3cccc4ccccc34)c(O)c(S(=O)(=O)O)cc2c1
inactive: Potency [1] > 11.4 µM | activity change, negative = inhibition [2] -5.27% | activity change, negative = inhibition [3] -7.38% | activity, negative = inhibition [4] -0.528% | Potency [5] > 46 µM | Potency [6] > 9.22 µM | Potency [8]

O=C(CON1C(=O)c2ccccc2C1=O)c1ccccc1
inactive: Potency [1] > 11.4 µM | activity change, negative = inhibition [2] -3.99% | activity change, negative = inhibition [3] 4.1% | activity, negative = inhibition [4] 1.01% | Potency [5] > 46 µM | Potency [6] > 9.22 µM | Potency [7] | Potency [8] | activation [9] -13.1%

O=c1[nH][nH]c(=S)c(=O)[nH]1
inactive: Potency [1] > 11.4 µM | activity change, negative = inhibition [2] -2.98% | activity change, negative = inhibition [3] 12.7% | activity, negative = inhibition [4] 3.19% | Potency [5] > 46 µM | Potency [6] > 9.22 µM | Potency [7] | Potency [8] | activation [9] 5.24%

O=S(=O)(O)c1ccc(N=Nc2ccc3c(S(=O)(=O)O)cccc3c2O)c2ccccc12
inactive: Potency [1] > 11.4 µM | activity change, negative = inhibition [2] 1.08% | activity change, negative = inhibition [3] 9.05% | activity, negative = inhibition [4] -4.32% | Potency [5] > 46 µM | Potency [6] > 9.22 µM | Potency [8]

O=[N+]([O-])c1cccc(/C=N\NC2=CS(=O)(=O)C=C2)c1
inactive: Potency [1] > 11.4 µM | activity change, negative = inhibition [2] 4.95% | activity change, negative = inhibition [3] 14.6% | activity, negative = inhibition [4] 5.97% | Potency [5] > 46 µM | Potency [6] > 9.22 µM | Potency [7] | Potency [8] | activation [9] 1.06%

CC(C)=C[C@H]1[C@@H](C(=O)Oc2ccccc2C(C)C)C1(C)C
inactive: Potency [1] > 11.4 µM | activity change, negative = inhibition [2] 9.15% | activity change, negative = inhibition [3] 3.56% | activity, negative = inhibition [4] 6.13% | Potency [5] > 46 µM | Potency [6] > 9.22 µM | Potency [7] | Potency [8]
active: Potency [10] 1.26 µM

Cc1ccc(N=Nc2c(O)ccc3cc(S(=O)(=O)O)ccc23)cc1
inactive: Potency [1] > 11.4 µM | activity change, negative = inhibition [2] -18.1% | activity change, negative = inhibition [3] -0.401% | activity, negative = inhibition [4] -4.61% | Potency [5] > 46 µM | Potency [6] > 9.22 µM | Potency [8]

CC(C)Cn1cnc2c(SCc3ccccn3)nc(N)nc21
inactive: Potency [1] > 11.4 µM | activity change, negative = inhibition [2] -13.7% | activity change, negative = inhibition [3] 8.93% | activity, negative = inhibition [4] -1.91% | Potency [5] > 46 µM | Potency [6] > 9.22 µM | Potency [7] | Potency [8] | activation [9] 13.1%

O=S(=O)(O)c1ccc2c(N=Nc3c(O)ccc4ccccc34)cccc2c1
inactive: Potency [1] > 11.4 µM | activity change, negative = inhibition [2] -13.3% | activity change, negative = inhibition [3] -11.8% | activity, negative = inhibition [4] -5.48% | Potency [5] > 46 µM | Potency [6] > 9.22 µM | Potency [8]

Cc1cccc(CNc2nc(-c3ccc(C(=O)N(C)C)cc3)nc3ccccc23)c1
inactive: Potency [1] > 11.4 µM | activity change, negative = inhibition [2] -29.6% | activity change, negative = inhibition [3] 25.2% | activity, negative = inhibition [4] -18.6% | Potency [5] > 46 µM | Potency [6] > 46 µM | Potency [7] | outcome [12]

O=C(O)[C@@H](Br)[C@@H](Br)c1ccccc1[N+](=O)[O-]
inactive: Potency [1] > 11.4 µM | activity change, negative = inhibition [2] 3.89% | activity change, negative = inhibition [3] 10.2% | activity, negative = inhibition [4] -0.793% | Potency [5] > 46 µM | Potency [6] > 9.22 µM | Potency [7] | Potency [8] | activation [9] 6.66%

NCCC1([N+](=O)[O-])CCNCC1
inactive: Potency [1] > 11.4 µM | activity change, negative = inhibition [2] 2% | activity change, negative = inhibition [3] 12.9% | activity, negative = inhibition [4] -18.7% | Potency [5] > 46 µM | Potency [6] > 9.22 µM | Potency [7] | Potency [8] | activation [9] 13.3%

O=S(=O)(O)c1ccc(NN(c2c(O)ccc3ccccc23)S(=O)(=O)O)cc1
inactive: Potency [1] > 11.4 µM | activity change, negative = inhibition [2] 8.88% | activity change, negative = inhibition [3] -1.45% | activity, negative = inhibition [4] -0.169% | Potency [5] > 46 µM | Potency [6] > 9.22 µM | Potency [8]
